# Laboratory results published in PubChem BioAssay (EPA / NIEHS).
# Results filed as inconclusive are left out. The source made the active and inactive calls. How the source made its calls, unless noted: active means hit-call score of the fitted dose curve at least 0.9, where 1 is the maximum; inactive means score below 0.9.
# Tests used:
# [1] = CCTE_Mundy_HCI_Cortical_NOG_NeuriteLength: CCTE's Neurite Outgrowth Assay in rat cortical cells for Neurite Length, Mundy Lab (AID 2284213);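 further: neurites imaged about 48 to 50 h after chemical exposure began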
# Method in brief: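 Neurite length was read by high-content imaging of βIII-tubulin-labelled neurites in rat primary cortical cultures. Activity was fitted relative to DMSO.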
# [2] = CCTE_Mundy_HCI_Cortical_Synap_Neur_Matur_NeuriteLength: CCTE's Synaptogenesis and Neurite Maturation Assay in rat cortical cells for Neurite Length, Mundy Lab (AID 2284214)
# Method in brief: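 Rat primary cortical cultures, AraC added DIV 5, dosed DIV 7 through DIV 12 […]. Fixed, MAP2/synaptophysin immunostained with Hoechst; neurite length by high-content imaging, fitted in positive direction versus DMSO.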
# [3] = CCTE_Mundy_HCI_Cortical_Synap_Neur_Matur_NeuriteSpotCountPerNeuron: CCTE's Synaptogenesis and Neurite Maturation Assay in rat cortical cells for Neurite Spot Count per Neuron Count, Mundy Lab (AID 2284215)
# Method in brief: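 Rat primary cortical cells received AraC at DIV 5, then chemicals with a media change at DIV 7, and were fixed at DIV 12. Synaptophysin puncta on MAP2-stained neurites per neuron were counted by high-content imaging, fitted relative to DMSO.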
# [4] = CCTE_Mundy_HCI_Cortical_Synap_Neur_Matur_SynapseCount: CCTE's Synaptogenesis and Neurite Maturation Assay in rat cortical cells for Synapse Count, Mundy Lab (AID 2284218)
# Method in brief: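 Rat primary cortical cultures, AraC at DIV 5, chemical dosing DIV 7 to DIV 12 (288.33 h). Fixed cells stained for MAP2, synaptophysin and Hoechst; synapses per neuron counted by high-content imaging, loss of signal versus DMSO.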
# [5] = CCTE_Mundy_HCI_Cortical_Synap_Neur_Matur_NeuriteCount: CCTE's Synaptogenesis and Neurite Maturation Assay in rat cortical cells for Neurite Count, Mundy Lab (AID 2284222)
# Method in brief: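 Rat primary cortical cells; AraC added at DIV 5, chemicals dosed with media change at DIV 7 through DIV 12. MAP2/synaptophysin/Hoechst immunostaining, high-content imaging of neurite number; fitted relative to DMSO.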
# [6] = CCTE_Mundy_HCI_Cortical_Synap_Neur_Matur_CellBodySpotCount: CCTE's Synaptogenesis and Neurite Maturation Assay in rat cortical cells for Cell Body Spot Count, Mundy Lab (AID 2284223)
# Method in brief: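 Rat primary cortical cultures received AraC at DIV 5 to arrest glia, were dosed with chemical at DIV 7 with media change, and were fixed at DIV 12 (288.33 h). Synaptophysin puncta on MAP2-positive cell bodies per neuron were counted by high-content imaging versus DMSO.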
# [7] = CCTE_Mundy_HCI_hNP1_Pro_ResponderAvgInten: CCTE's Proliferation Assay in human neuroprogenitor cells, Mundy Lab (AID 2284224; active means hit-call score of the fitted dose curve at least 0.9, where 1 is the maximum;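 further: human neural progenitor cells hNP1 derived from WA09 embryonic stem cells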)
# Method in brief: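 Proliferation read as average intensity of BrdU-positive cells, imaged at 26.25 h post-dosing: chemical exposure started after 40–44 h culture, BrdU during final 4 h, paraformaldehyde fixation. Positive-direction fit relative to DMSO.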
# [8] = CCTE_Mundy_HCI_Cortical_NOG_NeuronCount: CCTE's Neurite Outgrowth Assay in rat cortical cells for Neuron Count, Mundy Lab (AID 2284236; active means hit-call score of the fitted dose curve at least 0.9, where 1 is the maximum;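 further: neurons counted by imaging betaIII-tubulin and Hoechst stained cortical cells; cells exposed to compound for about 48 hours before fixation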)
# Method in brief: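 Read-out: neuron number by high-content imaging of betaIII-tubulin (Alexa Fluor-488) and Hoechst-labelled rat primary cortical cells.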
# [9] = CCTE_Mundy_HCI_Cortical_NOG_BPCount: CCTE's Neurite Outgrowth Assay in rat cortical cells for Branch Point Count, Mundy Lab (AID 2284237);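 further: branch points counted about two days after chemical exposure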
# Method in brief: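 Measured 50.33 h after dosing, this morphology endpoint uses rat primary cortical cultures labelled for betaIII-tubulin. Branch points are quantified by high-content imaging, with DMSO as negative control and baseline.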
# [10] = CCTE_Mundy_HCI_hNP1_Casp3_7: CCTE's Caspase-Glo 3/7 Assay in human neuroprogenitor cells for Apoptosis, Mundy Lab (AID 2284240)
# Method in brief: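 Luminescent caspase-3/7 readout, 26.5 h post-dose, in human neural progenitor cells from WA09 embryonic stem cells. Cells grew 40–44 h at 37 °C, 5% CO2 before chemical addition. Activity analysed as signal increase over DMSO baseline.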
# [11] = CCTE_Mundy_HCI_hNP1_CellTiter: CCTE's Cell Titer-Glo 2 Assay in human neuroprogenitor cells for Viability, Mundy Lab (AID 2284241; active means hit-call score of the fitted dose curve at least 0.9, where 1 is the maximum;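 further: a hit is a drop in ATP luminescence versus DMSO meaning reduced viability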)
# Method in brief: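 Viability read as luminescent ATP content (CellTiter-Glo, 30 min room temperature) twenty-four hours after dosing, relative to DMSO. Cells: WA09-derived hNP1 neuroprogenitors on poly-L-ornithine/laminin, plated 40 to 44 hours before chemical.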
# [12] = CCTE_Mundy_HCI_Cortical_Synap_Neur_Matur_NeuronCount: CCTE's Synaptogenesis and Neurite Maturation Assay in rat cortical cells for Neuron Count, Mundy Lab (AID 2284242; active means hit-call score of the fitted dose curve at least 0.9, where 1 is the maximum;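 further: hits reduce neuron count versus DMSO baseline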)
# Method in brief: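 Rat primary cortical cells, AraC added at DIV 5, dosed with media change from DIV 7 to DIV 12. Fixed, Hoechst-stained and immunolabelled for MAP2 and synaptophysin; neuron number counted by high-content imaging, loss fitted versus DMSO.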
# [13] = IUF_NPC2c_oligodendrocyte_migration_120hr: Leibniz Research Institute for Environmental Medicine (IUF) 120-hour Neural Progenitor Cell Migration Assay for Oligodendrocyte Migration (NPC2c) (AID 2284297);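 further: O4-positive oligodendrocyte migration distance divided by radial glia migration distance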
# Method in brief: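 Human fetal cortex-derived neural progenitor spheres (0.3 mm) were plated on poly-D-lysine/laminin in N2 differentiation medium and exposed to 7 concentrations for 120 h, with half-medium renewal at day 3. Oligodendrocyte migration distance was normalized to radial glia migration, relative to DMSO.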
# [14] = IUF_NPC2a_radial_glia_migration_120hr: Leibniz Research Institute for Environmental Medicine (IUF) 120-hour Neural Progenitor Cell Migration Assay for Radial Glia Migration (NPC2a) (AID 2284298)
# Method in brief: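 Single 0.3 mm primary human fetal-cortex (GW 16-19) NPC spheres were plated on poly-D-lysine/laminin in N2 differentiation medium and exposed from day 0 for 120 h, half-medium refreshed day 3. Migration distance came from Hoechst nuclei-density imaging, relative to DMSO.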
# [15] = IUF_NPC2a_radial_glia_migration_72hr: Leibniz Research Institute for Environmental Medicine (IUF) 72-hour Neural Progenitor Cell Migration Assay for Radial Glia Migration (NPC2a) (AID 2284299)
# Method in brief: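 Human fetal neural progenitor spheres (0.3 mm) plated on poly-D-lysine/laminin in N2 differentiation medium and exposed from day 0 at 7 concentrations; radial glia migration distance from sphere edge measured at 72 h on brightfield images, mean of four directions, vs DMSO.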
# [16] = IUF_NPC2b_neuronal_migration_120hr: Leibniz Research Institute for Environmental Medicine (IUF) 120-hour Neural Progenitor Cell Migration Assay for Neuron Migration (NPC2b) (AID 2284300)
# Method in brief: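 Primary human fetal cortex neural progenitor spheres (0.3 mm) plated on poly-D-lysine/laminin in N2 differentiation medium, exposed 120 h with half-medium refresh at day 3. TUBB3-stained neuron distance from sphere core, normalized to radial glia migration, versus DMSO.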
# [17] = IUF_NPC3_neuronal_differentiation_120hr: Leibniz Research Institute for Environmental Medicine (IUF) 120-hour Neuronal Differentiation Assay (NPC3) (AID 2284301)
# Method in brief: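 Human fetal (GW 16-19) neural progenitor spheres (0.3 mm) plated on poly-D-lysine/laminin in N2 differentiation medium, exposed 120 h at 37C with half-medium renewal day 3; 7 concentrations. TUBB3+ cells as % of Hoechst nuclei, CNN-identified; DMSO baseline.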
# [18] = IUF_NPC4_neurite_length_120hr: Leibniz Research Institute for Environmental Medicine (IUF) 120-hour Neuronal Morphology Assay for Neurite Length (NPC4) (AID 2284302)
# Method in brief: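 Human fetal neural progenitor spheres (0.3 mm) plated on poly-D-lysine/laminin in N2 differentiation medium, exposed from day 0 for 120 h with half-medium refresh at day 3, 37C. Mean neurite length (um) of TUBB3-positive neurons from skeletonized immunostaining images; DMSO ≤0.1%.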
# [19] = IUF_NPC5_oligodendrocyte_differentiation_120hr: Leibniz Research Institute for Environmental Medicine (IUF) 120-hour Oligodendrocyte Differentiation Assay (NPC5) (AID 2284304; active means hit-call score of the fitted dose curve at least 0.9, where 1 is the maximum;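 further: primary human fetal neural progenitor spheres plated to migrate and differentiate; share of O4-positive cells among Hoechst nuclei found by CNN image analysis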)
# Method in brief: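 Primary human fetal (GW 16-19) neural progenitor spheres (0.3 mm) plated on poly-D-lysine/laminin in N2 differentiation medium, exposed from day 0 for 120 h with half-medium refresh at day 3; O4-positive cells as percent of Hoechst nuclei, CNN-identified, versus DMSO.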
# [20] = IUF_NPC4_neurite_area_120hr: Leibniz Research Institute for Environmental Medicine (IUF) 120-hour Neuronal Morphology Assay for Neurite Area (NPC4) (AID 2284305; active means hit-call score of the fitted dose curve at least 0.9, where 1 is the maximum)
# Method in brief: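 Human fetal neural progenitor spheres (0.3 mm) plated on poly-D-lysine/laminin in N2 differentiation medium, exposed 120 h (7 concentrations, DMSO ≤0.1%, half-medium refresh day 3). Fixed, TUBB3 immunostained; mean neurite area per neuron by Omnisphero skeletonization.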
# [21] = IUF_NPC2-5_cytotoxicity_72hr: Cytotoxicity Assessment at 72 hours in the Leibniz Research Institute for Environmental Medicine (IUF) Neural Progenitor Cell Migration and Differentiation Assay for Cytotoxicity (NPC2-5) (AID 2284306; active means hit-call score of the fitted dose curve at least 0.9, where 1 is the maximum;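 further: LDH release into supernatant measured by resorufin fluorescence marking membrane damage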)
# Method in brief: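 Human fetal primary neural progenitor spheres (0.3 mm) plated on poly-D-lysine/laminin in N2 differentiation medium, exposed from day 0 at 37C. LDH-dependent resazurin-to-resorufin fluorescence in supernatant at 72 h; 7 concentrations, DMSO at most 0.1%.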
# [22] = IUF_NPC2-5_cytotoxicity_120hr: Cytotoxicity Assessment at 120 hours in the Leibniz Research Institute for Environmental Medicine (IUF) Neural Progenitor Cell Migration and Differentiation Assay (NPC2-5) (AID 2284307; active means hit-call score of the fitted dose curve at least 0.9, where 1 is the maximum;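 further: LDH released into supernatant as membrane damage marker via resorufin fluorescence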)
# Method in brief: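 Human fetal neural progenitor spheres (0.3 mm, GW 16-19 cortex) were plated on poly-D-lysine/laminin in N2 differentiation medium and exposed for 120 h, with half-medium refresh at day 3. LDH release into supernatant was read by resorufin fluorescence.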
# [23] = IUF_NPC2-5_cell_number_120hr: Cell Number Assessment at 120 hours in the Leibniz Research Institute for Environmental Medicine (IUF) Neural Progenitor Cell Migration and Differentiation Assay (NPC2-5) (AID 2284308);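 further: count of Hoechst-stained nuclei in migration zone around plated human neural progenitor spheres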
# Method in brief: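 Primary human fetal neural progenitor spheres (GW 16-19, 0.3 mm) plated on poly-D-lysine/laminin in N2 differentiation medium, exposed from day 0 for 120 h with half-medium refresh at day 3; Hoechst-positive nuclei counted in migration area versus DMSO control.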
# [24] = IUF_NPC1_cytotoxicity_72hr: Cytotoxicity Assessment at 72 hours in the Leibniz Research Institute for Environmental Medicine (IUF) Neural Progenitor Cell Proliferation Assay (NPC1) (AID 2284332; active means hit-call score of the fitted dose curve at least 0.9, where 1 is the maximum;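 further: rising LDH signal means more cytotoxicity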)
# Method in brief: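 Human fetal neural progenitor spheres (0.3 mm) in EGF/FGF proliferation medium, 37C, exposed 72 h without renewal. LDH release in supernatant read by resorufin fluorescence; gain of signal scored relative to dynamic range.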
# [25] = CCTE_Mundy_HCI_iCellGluta_NOG_NeuronCount: CCTE's Neurite Outgrowth Assay in iCellGluta cells for Neuron Count, Mundy Lab (AID 2284340; active means hit-call score of the fitted dose curve at least 0.9, where 1 is the maximum;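 further: cells fixed about 48 h after compound addition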)
# Method in brief: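 Neuron count read by automated high-content imaging of Hoechst 33342 and betaIII-tubulin/Alexa Fluor-488 labelling in human iPSC glutamatergic neurons. Activity fitted relative to DMSO.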
# [26] = CCTE_Mundy_HCI_iCellGluta_NOG_NeuriteCount: CCTE's Neurite Outgrowth Assay in iCellGluta cells for Neurite Count, Mundy Lab (AID 2284342; active means hit-call score of the fitted dose curve at least 0.9, where 1 is the maximum;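 further: chemical exposure about 48 hours starting 2 hours after plating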)
smiles,measurement,setting,value
BrC1CC(Br)CC(Br)CC(Br)CC(Br)CC(Br)C1 (stereo unspecified),AC50,[1],8.28 µM (active)
same,AC50,[2],4.04 µM (active)
same,AC50,[3],3.23 µM (active)
same,AC50,[4],3.61 µM (active)
same,AC50,[5],4.27 µM (active)
same,AC50,[6],3.8 µM (active)
same,AC50,[7],7.21 µM (active)
same,AC50,[8],9.27 µM (active)
same,AC50,[9],8.4 µM (active)
same,AC50,[10],4.22 µM (active)
same,AC50,[11],8.39 µM (active)
same,AC50,[12],3.43 µM (active)
same,AC50,[13],1.24 µM (active)
same,outcome,[14],inactive
same,outcome,[15],inactive
same,AC50,[16],3.11 µM (active)
same,AC50,[17],1.72 µM (active)
same,AC50,[18],1.04 µM (active)
same,AC50,[19],0.856 µM (active)
same,AC50,[20],1.06 µM (active)
same,outcome,[21],inactive
same,AC50,[22],4.52 µM (active)
same,outcome,[23],inactive
same,outcome,[24],inactive
same,AC50,[25],4.56 µM (active)
same,AC50,[26],4.69 µM (active)
